Assay outcomes (PubChem BioAssay)
Sampled rows, rich in hits. Any-hit rate of the full collection: about 10%.
SW480 rerep: DNA re-replication induction in SW480 cells | actives 1.8% (n = 340,000) | Potency, µM (doses to about 46.1 µM), for inactives: at the top dose re-replication activation, actives largely listed as activators | SW480 DNA re-replication, Hoechst DNA content imaging, 48 h; note: % of control where 0% means no effect; nearly all actives have a fitted effect of over 55% in size
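Treated cells incubate 48 hr (37 C, 5% CO2), are stained 40 min with Hoechst, and nuclear fluorescence is enumerated; a rise in nuclei with high DNA signal marks re-replication.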
RORg inh: blocks mouse ROR gamma transcriptional activity; P51450; Potency, µM (top dose mostly 53.6 µM), for the others: top-dose activity change, negative = inhibition, usual class: inhibitors; actives 5.4% (n = 310,000); Drosophila S2 Gal4-RORgamma UAS-luciferase reporter, 20 h; AID 2551; note: % is set by controls: 0 for no effect and ±100 for the full control effect; nearly all actives have a fitted effect of over 60% in size
Target sequence (P51450 whole entry, looked up, the tested form may be a part): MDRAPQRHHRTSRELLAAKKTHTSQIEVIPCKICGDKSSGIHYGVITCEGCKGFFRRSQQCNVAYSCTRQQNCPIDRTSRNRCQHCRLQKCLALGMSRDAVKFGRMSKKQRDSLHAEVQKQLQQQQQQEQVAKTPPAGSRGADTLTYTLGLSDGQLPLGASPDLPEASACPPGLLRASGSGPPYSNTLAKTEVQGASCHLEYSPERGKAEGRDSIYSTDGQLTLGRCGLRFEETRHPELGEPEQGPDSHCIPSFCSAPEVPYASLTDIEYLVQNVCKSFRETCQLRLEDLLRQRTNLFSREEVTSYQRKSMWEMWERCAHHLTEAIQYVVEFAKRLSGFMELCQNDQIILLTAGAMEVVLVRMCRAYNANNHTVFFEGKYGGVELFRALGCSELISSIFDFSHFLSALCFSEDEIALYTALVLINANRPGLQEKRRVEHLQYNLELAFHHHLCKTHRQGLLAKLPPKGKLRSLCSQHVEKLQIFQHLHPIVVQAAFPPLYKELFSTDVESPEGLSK
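Stably transfected Drosophila Schneider cells are the test system, with ROR gamma fused to Gal4 and luciferase under UAS control; luminescence is read after 20 hr of 700 uM copper sulfate induction at ambient temperature.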
MCF10A rereplic: inducers of DNA re-replication in MCF 10A breast cells | MCF 10A DNA re-replication, Hoechst nuclear intensity, 48 h | Potency, µM (highest dose often 46.1 µM), for inactives: at the top dose activity, positive = re-replication, usual class: activators | actives 2.9% (n = 350,000) | AID 624296; note: % of control where 0% means no effect; nearly all actives have a fitted effect of over 50% in size
KB-V1 MDR tox: kills drug-selected multidrug resistant KB-V1 cells. KB-V1 MDR cells viability, CellTiter-Glo, 72 h. Potency, µM (series often up to 46.1 µM), usual class: cytotoxic. actives 3.4% (n = 400,000); note: % is set by controls: 0 for no effect and ±100 for the full control effect; nearly all actives have a fitted effect of over 60% in size
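Drug-selected KB-V1 cells, grown in DMEM lacking phenol red with 10% FBS, receive compound titrations; after three days at 37 degrees C, surviving cell ATP is quantified by CellTiter-Glo luminescence and responses normalized and curve-fitted.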
Gal4-VP16 FLuc: Gal4-VP16 reporter inhibition counter-screen | AID 2546 | Potency, µM (top dose mostly 53.6 µM), without a hit: at the top dose activity, negative = inhibition, hits mostly inhibitors | actives 3.5% (n = 310,000) | Drosophila S2 Gal4-VP16 UAS-luciferase, luminescence, 20 h;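 note: Gal4-VP16 expression switched on by copper sulfate through the metallothionein promoter; % is set by controls: 0 for no effect and ±100 for the full control effect; nearly all actives have a fitted effect of over 50% in size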
KB-3-1 tox: kills parental KB-3-1 adenocarcinoma cells; KB-3-1 viability, CellTiter-Glo ATP luminescence, 72 h; AID 1347075; actives 1.4% (n = 400,000); Potency, µM (doses to about 46.1 µM), actives largely listed as cytotoxic; note: % is set by controls: 0 for no effect and ±100 for the full control effect; nearly all actives have a fitted effect of over 60% in size
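Cytotoxicity in the drug-sensitive parental line KB-3-1 was scored as loss of CellTiter-Glo luminescence following 72 h incubation with compound. Values come from curve fitting of normalized concentration-response data.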
* hit, by the source's call; i = inactive; ? = inconclusive; / = no result shown; [ ] = remark or other dose. Calls come from the whole dose curve; as a rule, active = well fitted curve in the direction sought with a large enough effect; inconclusive = small, poorly fitted or top-dose-only effect, or another doubt; inactive = no such curve, though single readings can be large; an effect the other way counts as inactive or inconclusive. Potency is the fitted concentration of half-maximal effect.

SMILES	SW480 rerep	RORg inh	MCF10A rereplic	KB-V1 MDR tox	Gal4-VP16 FLuc	KB-3-1 tox
Cc1nc2ccc(Cl)cc2c(-c2ccccc2)c1C(=O)N(C)C	-8.0%	1.5%	3.8%	i	2.8%	i
Cc1cccc(NC(=O)/C(C#N)=C/c2ccc(Cl)cc2)n1	1.7%	16.5%	22.6%	i	2.5%	i
Cc1ccc(C)c(C(O)c2ncc(-c3ccc(Cl)cc3)[nH]2)c1 (stereo not given)	/	/	/	i	/	i
CC(C)CC(=O)/C(=C/c1ccc(N(C)C)cc1)n1cncn1	-1.3%	27.7%	-0.9%	i	8.4%	i
COc1ccc(C2CC(C(F)(F)F)n3nc(C(=O)NCc4c(C)nn(C)c4C)c(Cl)c3N2)cc1 (stereo not given)	-4.2%	-3.0%	-0.2%	6.51µM*	22.4µM*	?
COc1ccc([N+](=O)[O-])cc1NCc1ccccc1C	?	-14.2%	5.8µM*	i	7.2%	i
Cc1cccc2sc(NC(=O)C3CSC4(C)CCC(=O)N34)nc12 (stereo not given)	?	-24.8%	?	i	1.6%	i
CCOc1ccc(OCc2ccc(C(=O)Nc3ccc(Cl)cn3)o2)cc1	-0.1%	?	-3.1%	?	?	i
O=C(NCC(c1cccnc1)N1CCN(c2ccccc2F)CC1)c1ccc(F)cc1 (stereo not given)	/	/	/	i	/	i
CCOc1cc(/C=C/c2ccc3cccc([N+](=O)[O-])c3n2)cc(Cl)c1O	16.2%	?	26.1%	i	-15.1%	i
COc1ccc(Cc2nnc(SCC(=O)Nc3nc(C)cs3)o2)cc1	-3.0%	35.5µM*	-4.2%	i	-3.5%	i
CNC(=O)c1cc2cccc(OC)c2oc1=O	2.1%	-7.1%	36.5%	i	9.7%	i
Cn1c(=O)c(C(=O)NC2CCCCCCC2)c(O)c2ccccc21	-1.9%	-0.8%	0.1%	20.6µM*	?	i
CC(C)NC(=O)c1cc2c(Cl)nc3ccccc3c2s1	/	/	/	i	/	i
CC12CCC(O)CC1=CCC1C2CCC2(C)C3=NN=CC3CC12 (stereo not given)	?	/	18.4µM*	?	/	?
C=CCn1c(COc2ccccc2)nnc1SCC(=O)Nc1ccc2c(c1)OCCO2	2.0%	-2.6%	2.5%	i	-7.1%	i
COc1cc(/C=C/c2ccc3cccc(O)c3n2)c(Br)cc1O	/	2.82µM*	/	/	?	/
S=C(NCc1ccccc1)NC1CCCc2ccccc21 (stereo not given)	-1.5%	2.51µM*	0.2%	?	11.2µM*	i
O=c1[nH]c(SCc2ccccc2Cl)nc2c1CCC2	-3.5%	-1.1%	18.1%	i	-6.8%	i
COc1ccccc1-c1cc(C(=O)N/N=C/c2sccc2C)c2ccccc2n1	2.9%	7.08µM*	?	i	8.91µM*	?
CC(=O)/C(C#N)=C1\NC(=O)C(Cc2ccccc2C)S1 (stereo not given)	3.8%	-0.5%	-7.5%	5.8µM*	-5.0%	?
Cc1cccc(C)c1NC(=O)c1nc(S(=O)(=O)Cc2ccccc2F)ncc1Cl	/	/	/	i	/	?
Cc1nn(Cc2ccc(Cl)c(Cl)c2)c(C)c1NC(=O)c1cc(-c2ccco2)on1	?	?	?	5.17µM*	?	?
O=C(N/N=C\c1c(O)ccc2ccccc12)c1ccc(S(=O)(=O)N2CCCCC2)cc1	?	2.51µM*	-0.2%	i	3.98µM*	i
O=C(O)/C=C\c1ccc(Cn2ccnc2)cc1	-8.4%[20.6 µM]	2.9%[2.98 µM]	0.8%[20.6 µM]	/	-6.1%[17 µM]	/
SMILES	SW480 rerep	RORg inh	MCF10A rereplic	KB-V1 MDR tox	Gal4-VP16 FLuc	KB-3-1 tox
COc1ccc(C2CC(=O)c3cnc(N4CCN(Cc5ccccc5)CC4)nc3C2)cc1 (stereo not given)	14.0%	?	16.0%	i	?	i
Cc1ccc(NC(=S)NNC(=O)Cn2nc(C(F)F)cc2C(F)F)cc1	0.8%	2.24µM*	-3.4%	i	-24.6%	i
CC(C)[C@H](NC(=O)c1ccccc1Cl)C(=O)OCC(=O)N1CCCCC1	4.5%	/	-7.9%	/	/	/
CCn1c(=N)n(CC(=O)c2ccc(OC)c(OC)c2)c2ccccc21	-5.2%	-82.3%	-7.1%	13µM*	7.5%	i
Oc1ccccc1-c1cc(-c2cccc(F)c2)n[nH]1	8.1%	?	22.8%	?	?	?
Cc1ccc(NC2=NC3(CCCC3)N=C(N)N2)c(C)c1	?	-1.3%	29.0%	i	-1.0%	4.11µM*
CC1CN(C(=S)Nc2cccc([N+](=O)[O-])c2)CC(C)O1 (stereo not given)	-11.1%	-1.6%	?	i	4.2%	i
O=C(Nc1ccncc1)c1cc(F)cc(F)c1	?	?	-3.9%	i	25.1µM*	i
CCOc1ccc(-n2c(SCc3cc(=O)oc4cc(C)ccc34)nnc2-c2cccnc2)cc1	2.2%	15.9%	1.5%	?	-4.2%	i
COc1ccc(OC)c(C(=O)/C=C/c2ccccc2C(F)(F)F)c1	?	12.6µM*	?	?	?	?
O=C(CSCc1ccccc1)N/N=C/c1ccc(OCC(=O)N2CCCCC2)cc1	-11.8%	37.5%	24.8%	20.6µM*	-15.8%	i
CCCn1nc(NC(=O)c2ccco2)c2cc3ccc(C)cc3nc21	13µM*	11.0%	?	i	14.6%	i
CCOC(=O)C1(Cc2ccccc2)CCN(Cc2ccon2)CC1	-6.0%	0.6%	-8.7%	i	-5.2%	i
